Source: PubChem BioAssay
MEKK3 PB1 HTS – modulators (inhibitors or enhancers) of MEK5 binding to human MEKK3 PB1 domain; Q99759; actives 1.4% (n = 290,000); bead-based flow cytometry, Alexa488-MEK5 binding to MEKK3; actives lie on both sides; 0 = blocked by unlabeled MEK5, 100 = vehicle; binding response (% of control), % at 10 µM; AID 1529;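 active = binding response more than 3 SD above or below the average of its plate-row segment, actives on both sides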;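 note: Alexa488 bead fluorescence after subtracting the streptavidin-only scavenger bead signal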
Target sequence (Q99759 whole entry, looked up, the tested form may be a part): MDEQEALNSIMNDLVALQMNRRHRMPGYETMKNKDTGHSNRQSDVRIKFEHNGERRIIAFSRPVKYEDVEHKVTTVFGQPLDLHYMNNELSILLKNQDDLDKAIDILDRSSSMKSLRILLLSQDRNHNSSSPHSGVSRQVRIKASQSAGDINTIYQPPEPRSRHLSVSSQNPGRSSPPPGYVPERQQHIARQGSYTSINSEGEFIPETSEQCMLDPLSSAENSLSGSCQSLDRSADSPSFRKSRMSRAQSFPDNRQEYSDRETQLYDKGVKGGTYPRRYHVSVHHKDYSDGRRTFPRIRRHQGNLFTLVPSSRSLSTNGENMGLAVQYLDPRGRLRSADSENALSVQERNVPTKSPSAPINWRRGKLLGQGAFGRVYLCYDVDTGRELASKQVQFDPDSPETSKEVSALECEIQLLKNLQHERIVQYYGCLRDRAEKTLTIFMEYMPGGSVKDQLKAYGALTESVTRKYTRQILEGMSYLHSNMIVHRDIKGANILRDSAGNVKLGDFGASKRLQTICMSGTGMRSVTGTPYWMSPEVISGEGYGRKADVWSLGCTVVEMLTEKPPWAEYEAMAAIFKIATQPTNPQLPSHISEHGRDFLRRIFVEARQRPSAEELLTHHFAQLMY
MEKK2wt PB1 HTS – raises or lowers MEK5 binding to wildtype human MEKK2 PB1 domain; Q9Y2U5; actives 1.1% (n = 290,000); bead flow cytometry, Alexa488-MEK5 binding to MEKK2 WT; actives lie on both sides; AID 1531; binding response (% of control), % at 10 µM; in the data active = binding response below about 67% or above about 130%
VLA-4 inh – inhibition in a human VLA-4 binding assay; inhibition, % (about 7 µM as worked out from the volumes in the protocol); actives 0.2% (n = 330,000); VLA-4 expressing cells, ligand binding flow cytometry; P13612; AID 2557; in the data active = inhibition above about 50%
MEKK2mut PB1 HTS – signal of MEK5 binding to mutant human MEKK2 PB1 domain; bead flow cytometry, Alexa488-MEK5 binding to MEKK2 mutant; AID 1530; actives 0.35% (n = 290,000); percent response, % at 10 µM; in the data active = percent response above about 24%, passing the limit was not always enough
VLA-4 mod pick – human VLA-4 allosteric modulation in cherry picked compounds; shares compounds with VLA-4 inh; inhibition, % at 6.7 µM; actives 2% (n = 1,300); U937 cells, HUTS-21 LIBS mAb binding, flow cytometry; LDV ligand present at threefold Kd; AID 2813; in the data active = inhibition above about 40%
Hits are given with their value; i = inactive; nt = no result shown. Rows were chosen to be rich in hits. Some 2.2% of all compounds tested hit in one or more screens of this group.

SMILES | MEKK3 PB1 HTS | MEKK2wt PB1 HTS | VLA-4 inh | MEKK2mut PB1 HTS | VLA-4 mod pick
Cc1ccc(SCc2nc(N)nc(Nc3ccccc3C)n2)cc1C | i | i | 54.1 | i | i
CC(=O)N[C@H](Cc1c[nH]c2ccccc12)C(=O)O | i | i | 50 | i | i
COc1cc(OC)cc(C(=O)NC(C(=O)N2CCc3ccccc3C2)C(C)C)c1 (centres undefined) | i | i | 49.8 | i | i
CCOc1ccc(CCNC(=O)c2ccc3ccccc3n2)cc1OCC | i | i | i | i | nt
O=C(CCS(=O)(=O)c1cccc2nonc12)Nc1ccc(Br)cc1 | i | i | i | i | nt
Cc1cc2c(cc1C)C(c1ccccc1OC(C)C)CC(=O)N2 (centres undefined) | i | i | i | i | i
COCCCn1c(=O)c2ccccc2n(Cc2ccc(C)cc2)c1=O | i | i | i | i | nt
CC(C(=O)NCC1CCCCC1)N1CCN(S(=O)(=O)/C=C/c2ccccc2)CC1 (centres undefined) | i | i | i | i | i
CCN1CCCC1CNC(=O)c1cc(N)ccc1OC (centres undefined) | nt | nt | i | nt | nt
O=C(c1ccc2nc(N3CCCCC3)sc2c1)N1CCN(c2ccccn2)CC1 | nt | nt | i | nt | i
COc1ccc(N2CCN(C(=O)CN(Cc3ccc(Cl)cc3)S(C)(=O)=O)CC2)cc1 | i | i | i | i | nt
Cc1noc(C)c1CSc1ncnc2sc3c(c12)CCCCC3 | i | i | i | i | i
CC(C)c1ccc(NC(=O)C(c2ccccc2)N2CC(=O)Nc3ccccc32)cc1 (centres undefined) | i | i | 71.8 | i | i
COc1cc(C)nc(NS(=O)(=O)c2ccccc2Cl)n1 | i | i | i | i | i
CN1C/C(=C\c2ccc(N3CCOCC3)cc2)C(=O)/C(=C/c2ccc(N3CCOCC3)cc2)C1 | i | i | i | i | nt
C=C(C)CN(CC)C(=O)CN1C(=O)NC(C)(c2ccc3ccccc3c2)C1=O (centres undefined) | i | i | 50 | i | i
CC(=O)Nc1cc(NC(C)=O)cc(-c2nc3ccccc3[nH]2)c1 | i | i | i | i | nt
Cc1cc(C)cc(OCC(O)CN2CC(C)OC(C)C2)c1 (centres undefined) | i | i | i | i | nt
N=c1c2c(ncn1CCCO)Oc1c(ccc3ccccc13)C2c1ccccc1 (centres undefined) | i | i | i | i | nt
O=C(NCCc1ccccc1)c1ccc2nc(N3CCOCC3)sc2c1 | i | i | i | i | i
CC(C)C(=O)Nc1nnc(S(=O)(=O)N2CCCc3ccccc32)s1 | i | i | 51 | i | i
CCOC(=O)c1c(NC(=O)COc2ncnc3sccc23)sc2c1CCC2 | i | i | 70 | i | i
Cc1ccc(-n2c(C)nn(CC3CC3)c2=O)cc1 | i | i | i | i | nt
N#CCCN(C(=O)COC(=O)CCc1nc2ccccc2c(=O)[nH]1)c1ccccc1F | nt | nt | 51 | nt | i
Cc1cc(C)c2nc(N3CCCC(C(=O)NC4CCCC4)C3)sc2c1 (centres undefined) | i | i | i | i | nt
SMILES | MEKK3 PB1 HTS | MEKK2wt PB1 HTS | VLA-4 inh | MEKK2mut PB1 HTS | VLA-4 mod pick
CCC(Cc1ccccc1)NC(=O)c1ccc2nc(N3CCOCC3)sc2c1 (centres undefined) | i | i | i | i | i
COc1ccc(/C=C/C(=O)C2C(=O)C=C(C)OC2=O)cc1O (centres undefined) | i | i | i | i | nt
CSc1cccc(CNC(=O)C2CCC(=O)N(CCCN3CCCC3=O)C2)c1 (centres undefined) | i | i | i | i | nt
O=C1C2C3C=CC(C3=C(c3ccccc3)c3ccccc3)C2C(=O)N1CCO (centres undefined) | i | i | i | i | nt
O=C(CN1C(=O)c2ccccc2S1(=O)=O)NC1CC2CCC1C2 (centres undefined) | i | i | 51 | i | i
CC(C)n1c(SCC(=O)Nc2ccc(N3CCOCC3)cc2)nnc1-c1ccco1 | i | i | i | i | nt
C=CCn1c(SCC2CCCCO2)nc2sc(CC)cc2c1=O (centres undefined) | i | i | i | i | nt
COc1ccc(C(=O)Nc2cc3c(cc2OC)CCCC3)cc1Br | nt | nt | i | nt | nt
Cc1csc2c(=O)sc(NC(=O)c3ccc(F)cc3)nc12 | i | i | i | i | nt
CCc1ccc(-c2ccc(SCc3ccccn3)nn2)cc1 | i | i | i | i | nt
COc1ccc(CN2CCSCC2)c(C)c1C | i | i | i | i | nt
CCC(CC)NC(=O)Nc1ccc(F)c(Cl)c1 | i | i | 64 | i | i
